This note sets out measurements from PubChem BioAssay (Tox21).

Assay [1] can be described thus: qHTS RealTime-Glo MT Cell Viability Assay in HepG2 cells - 16 hour (AID 1224885). Note: nearly all actives have a fitted effect of over 50% in size. The method in brief:
(§1)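 Cell number in HepG2 cultures estimated from NanoLuc luminescence generated by metabolic reduction of a prosubstrate by living cells. The homogeneous, nonlytic format allowed repeated reads at 0, 8, 16, 24, 32 and 40 h of compound exposure.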
In general terms: Quantitative high-throughput screening tests each substance at several concentrations.

The nature of assay [2]: qHTS RealTime-Glo MT Cell Viability Assay in HEK293 cells - 24 hour (AID 1224886). Note: nearly all actives have a fitted effect of over 50% in size. Note: potency is the fitted concentration of half-maximal effect. Summed up: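 Homogeneous bioluminescent viability format in HEK293 cells (600 cells/well). Following 5 h at 37 C/5% CO2, 23 nL compound was pintooled; the signal was measured repeatedly during 40 h incubation.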
Assay [3] can be described thus: qHTS RealTime-Glo MT Cell Viability Assay in HEK293 cells - 8 hour (AID 1224887). Note: nearly all actives have a fitted effect of over 50% in size. Note: potency is the fitted concentration of half-maximal effect. Summed up: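 Measured as luminescence from the same continuously cultured HEK293 wells at successive time points (0, 8, 16, 24, 32, 40 h) after compound addition. Reagent present from seeding; dosing at 5 h; incubation 37 C.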
Assay [4] is described as follows: A CellTox Green Cytotoxicity Assay to monitor cytotoxicity in HEK293 cells - 16 hour (AID 1224888). Note: nearly all actives have a fitted effect of over 35% in size. Summed up:
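Homogeneous no-lysis format: HEK293 cell suspension mixed with CellTox Green reagent, seeded, incubated 5 h at 37 C/5% CO2, then dosed by pintool with compound in DMSO.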

The nature of assay [5]: qHTS RealTime-Glo MT Cell Viability Assay in HepG2 cells - 0 hour (AID 1224889). Note: nearly all actives have a fitted effect of over 50% in size. Summed up:
as §1

A short description of assay [6]: A CellTox Green Cytotoxicity Assay to monitor cytotoxicity in HepG2 cells - 8 hour (AID 1224890). Note: nearly all actives have a fitted effect of over 45% in size. Summed up: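 Fluorescent DNA-binding dye, 600 HepG2 cells/well, 5 h preincubation then compound in DMSO; same plates read at 0–40 h, 37 C.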
Assay [7] in a line: qHTS assay to identify small molecule antagonists of the estrogen receptor alpha (ER-alpha) signaling pathway using the BG1 cell line in the presence of 0.1 nM 17-beta-estradiol - cell viability counter screen (AID 1259241). Note: nearly all actives have a fitted effect of over 40% in size. Summed up: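 VM7Luc4E2, 4,000 cells/well, phenol red-free medium + 10% charcoal-stripped FBS; 24 hr plating; cpd + 0.1 nM E2 final, 22 hr 37C/5% CO2; CellTiter-Fluor 30 min, fluorescence.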

Assay [8] is described as follows: qHTS assay to identify small molecule antagonists of the androgen receptor (AR) signaling pathway using the MDA cell line in the presence of 0.5 nM R1881 - cell viability counter screen (AID 1259242). Note: nearly all actives have a fitted effect of over 45% in size. Note: potency is the fitted concentration of half-maximal effect. The method in brief: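 Human breast carcinoma MDA-kb2 cells, cultured without CO2, receive compounds alongside 0.5 nM (final) R1881 agonist. After 16 hr at 37C, viability is taken as live-cell protease signal.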

The nature of assay [9]: qHTS assay to identify small molecule HDAC inhibitors (AID 1259364).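 Note: wild-type HCT-116 cells with endogenous class I/II HDAC activity; top concentration of the series differs between compounds; nearly all actives have a fitted effect of over 45% in size.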 Summed up: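 After a 2 hr compound incubation (37C, 5% CO2), HCT-116 cells seeded at 1,500/well the day before received HDAC-Glo reagent; signal read as luminescence after 30 min at room temperature.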
Assay [10] is described as follows: qHTS assay to identify small molecule HDAC inhibitors - cell viability counter screen (AID 1259365). Summed up: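 Luminescence from CellTiter-Glo, developed 30min at room temperature, reports viability of wild-type HCT-116 cells treated 2hr with compounds at 37 C and 5% CO2 after overnight plating.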
A short description of assay [11]: qHTS assay to identify small molecule agonists of the sonic hedgehog signaling (Shh) pathway - cell viability counter screen (AID 1259366). Note: nearly all actives have a fitted effect of over 50% in size. Note: potency is the fitted concentration of half-maximal effect. The method in brief: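 Cytotoxicity counter screen run in the same wells as the Shh reporter assay. NIH/3T3 cells carrying a Gli1 response element–driven luciferase were treated with DMSO-dissolved compounds for 24hr, and live-cell protease activity was measured with CellTiter-Fluor.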

Assay [12] is described as follows: qHTS assay to identify small molecule agonists of the sonic hedgehog signaling (Shh) pathway (AID 1259368; calls by dose curve;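 note: NIH/3T3-derived 3T3Gli1-Luc cells carrying a stable Gli1-driven firefly luciferase reporter; series mostly up to about 92 µM; nearly all actives have a fitted effect of over 15% in size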). Summed up: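 Stable NIH/3T3 Gli1-Luc reporter clone; 24 hr cpd exposure after a 4 hr settling period; luminescence endpoint.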
Assay [13] can be described thus: qHTS assay to identify small molecule antagonists of the sonic hedgehog signaling (Shh) pathway (AID 1259369; calls by dose curve; note: nearly all actives have a fitted effect of over 45% in size; note: potency is the fitted concentration of half-maximal effect). Summed up: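 Gli1 transcriptional reporter (firefly Luc) in NIH/3T3 background, conditioned-medium activated. 24hr exposure, luminescence endpoint.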
Assay [14] has as its target Estrogen receptor beta (Homo sapiens) (UniProt Q92731). The assay can be described thus: qHTS assay to identify small molecule agonists of the estrogen receptor beta (ER-beta) signaling pathway (AID 1259377; active = well fitted activation curve with a large enough effect in the signal ratio in the repeat runs, not every such curve was filed as active; the % refers to the signal ratio). Summed up:
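HEK293T ER-beta-UAS-bla; 2% charcoal-stripped FBS; cells pre-incubated 6 hr, compound 16 hr, 37C/5% CO2; LiveBLAzer B/G FRET substrate 2 h RT; fluorescence intensity read.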

A short description of assay [15]: qHTS assay to identify small molecule antagonists of the sonic hedgehog signaling (Shh) pathway - cell viability counter screen (AID 1259367). Note: nearly all actives have a fitted effect of over 55% in size. The method in brief:
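CellTiter-Fluor signal in conditioned medium-stimulated 3T3 Gli1-Luc cells, 23 hr compound exposure, 37C.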

Assay [16] addresses Androgen receptor (Homo sapiens) (UniProt P10275). The assay can be described thus: qHTS assay to identify small molecule antagonists of the androgen receptor (AR) signaling pathway using the MDA cell line in the presence of 0.5 nM R1881 (AID 1259243). Note: nearly all actives have a fitted effect of over 50% in size. The method in brief: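 Cells: MDA-kb2 (MMTV-luc). Stimulus: 0.5 nM R1881. Time: 16 hr, 37C, no CO2. Detection: ONE-Glo luminescence after 30 min at RT.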

The target of assay [17] is Estrogen receptor (Homo sapiens) (UniProt P03372). Kind of assay: qHTS assay to identify small molecule antagonists of the estrogen receptor alpha (ER-alpha) signaling pathway using the BG1 cell line in the presence of 0.1 nM 17-beta-estradiol (AID 1259244). Note: nearly all actives have a fitted effect of over 50% in size. Summed up:
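Seeding of stripped-serum-adapted VM7Luc4E2 cells, 24 h attachment, compound transfer, then 0.1 nM final 17beta-estradiol; after 22 h incubation, ONE-Glo reagent and luminescence reading.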

Assay [18] concerns the target Estrogen receptor beta (Homo sapiens) (UniProt Q92731). The assay can be described thus: qHTS assay to identify small molecule antagonists of the estrogen receptor beta (ER-beta) signaling pathway (AID 1259378; active = well fitted inhibition curve with a large enough effect in the signal ratio in the repeat runs, not every such curve was filed as active; the % refers to the signal ratio). Summed up:
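Antagonist mode: compounds added to beta-lactamase reporter HEK293T ER-beta-UAS cells stimulated with E2 (1nM final), 16 hr at 37C. LiveBLAzer B/G FRET substrate, 2 hours room temperature, fluorescence read-out.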

Assay [19] in a line: qHTS assay to identify small molecule phospholipidosis (PLD) inducers (AID 1259344; active = well fitted curve in the direction sought with a large enough effect; an effect the other way counts as inactive or inconclusive). The method in brief:
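Accumulated phospholipid, stained red by LipidTOX during 24 h compound treatment of HepG2 cells at 37 C, is quantified from images as pit number and intensity, normalised per cell using Hoechst-stained nuclei.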

Each structure is given as a SMILES string. Unmarked numbers belong to inactive results. Inconclusive results are not listed. Active and inactive are the calls of the source. Unless noted, calls come from the whole dose curve; as a rule, active = well fitted curve in the direction sought with a large enough effect in the repeat runs; inconclusive = weak or mixed curves; inactive = no such curve, though single readings can be large; an effect the other way counts as inactive or inconclusive.

Estrogen receptor (Homo sapiens), sequence (P03372 whole entry, looked up): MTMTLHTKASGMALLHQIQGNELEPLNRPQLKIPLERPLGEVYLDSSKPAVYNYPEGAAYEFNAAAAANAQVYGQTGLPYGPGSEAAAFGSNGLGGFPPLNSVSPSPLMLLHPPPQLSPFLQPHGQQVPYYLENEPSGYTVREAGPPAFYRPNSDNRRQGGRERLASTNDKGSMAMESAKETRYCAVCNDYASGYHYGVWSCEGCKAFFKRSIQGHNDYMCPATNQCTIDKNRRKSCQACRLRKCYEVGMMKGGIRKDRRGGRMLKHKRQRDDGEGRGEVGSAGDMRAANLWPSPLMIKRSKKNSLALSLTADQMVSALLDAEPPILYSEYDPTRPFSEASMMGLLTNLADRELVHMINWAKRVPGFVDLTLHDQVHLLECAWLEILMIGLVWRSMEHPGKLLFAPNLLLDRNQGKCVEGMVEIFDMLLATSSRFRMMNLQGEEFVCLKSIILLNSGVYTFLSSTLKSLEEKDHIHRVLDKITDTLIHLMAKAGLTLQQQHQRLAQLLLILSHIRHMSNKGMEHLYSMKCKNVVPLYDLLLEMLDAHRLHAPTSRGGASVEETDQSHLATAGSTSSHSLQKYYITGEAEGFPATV
Estrogen receptor beta (Homo sapiens), sequence (Q92731 whole entry, looked up): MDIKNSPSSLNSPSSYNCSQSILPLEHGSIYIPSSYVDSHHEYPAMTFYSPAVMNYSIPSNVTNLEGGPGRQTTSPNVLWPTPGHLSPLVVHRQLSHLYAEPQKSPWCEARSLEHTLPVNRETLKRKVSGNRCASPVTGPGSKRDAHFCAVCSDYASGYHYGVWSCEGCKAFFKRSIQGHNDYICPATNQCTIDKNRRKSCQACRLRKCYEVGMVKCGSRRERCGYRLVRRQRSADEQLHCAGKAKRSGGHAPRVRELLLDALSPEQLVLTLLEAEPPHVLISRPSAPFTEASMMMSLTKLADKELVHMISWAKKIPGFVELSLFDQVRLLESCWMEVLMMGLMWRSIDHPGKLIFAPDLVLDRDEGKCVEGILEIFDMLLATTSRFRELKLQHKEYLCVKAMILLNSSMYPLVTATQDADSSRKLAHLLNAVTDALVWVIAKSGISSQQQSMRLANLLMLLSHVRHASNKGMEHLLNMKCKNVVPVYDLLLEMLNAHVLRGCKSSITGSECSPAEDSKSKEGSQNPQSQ
Androgen receptor (Homo sapiens), sequence (P10275 whole entry, looked up): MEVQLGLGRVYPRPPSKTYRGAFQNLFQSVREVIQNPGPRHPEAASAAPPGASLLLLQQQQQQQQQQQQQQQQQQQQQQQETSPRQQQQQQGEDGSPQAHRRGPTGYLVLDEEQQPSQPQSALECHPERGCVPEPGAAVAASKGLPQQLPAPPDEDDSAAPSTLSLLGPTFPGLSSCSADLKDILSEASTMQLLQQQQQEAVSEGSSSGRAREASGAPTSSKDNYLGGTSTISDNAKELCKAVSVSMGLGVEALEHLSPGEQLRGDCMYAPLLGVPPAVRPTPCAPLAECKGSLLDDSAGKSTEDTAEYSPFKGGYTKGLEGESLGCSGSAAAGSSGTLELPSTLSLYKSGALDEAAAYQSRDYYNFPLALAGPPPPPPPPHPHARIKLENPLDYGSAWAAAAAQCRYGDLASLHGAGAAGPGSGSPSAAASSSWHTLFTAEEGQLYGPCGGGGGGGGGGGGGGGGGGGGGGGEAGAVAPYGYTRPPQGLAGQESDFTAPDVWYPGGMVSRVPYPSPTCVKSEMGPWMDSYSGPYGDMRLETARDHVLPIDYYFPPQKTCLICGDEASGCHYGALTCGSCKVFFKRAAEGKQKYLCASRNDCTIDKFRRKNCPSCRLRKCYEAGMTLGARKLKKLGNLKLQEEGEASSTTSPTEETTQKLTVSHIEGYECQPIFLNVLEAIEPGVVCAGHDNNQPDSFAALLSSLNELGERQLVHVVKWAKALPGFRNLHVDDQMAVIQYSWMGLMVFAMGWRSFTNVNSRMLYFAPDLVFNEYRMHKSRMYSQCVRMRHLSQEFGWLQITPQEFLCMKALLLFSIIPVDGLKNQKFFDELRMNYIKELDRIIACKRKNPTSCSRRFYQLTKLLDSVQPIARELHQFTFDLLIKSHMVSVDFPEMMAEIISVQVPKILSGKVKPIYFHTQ

As for `Nc1ccc(Oc2cccc(Oc3ccc(N)cc3)c2)cc1`, the Potency entry in assay [1], in assay [2], in assay [3], in assay [4], in assay [5] and in assay [6] was “inactive” each time. The Potency result in [7], in assay [8], in assay [9], in assay [10], in [11] and in [12] was “inactive” throughout. Also, the Potency in [13] was 8.63 µM (active). The outcome in assay [14] was inactive.

Consider `COc1c(Br)cc(Br)c(C)c1Br`, for which the Potency entry in [1], in assay [2], in assay [3], in [4], in [5] and in assay [6] was “inactive” throughout. Also, the Potency entry in [7], in assay [8], in assay [9], in assay [10], in assay [11] and in assay [15] was “inactive” in each case. Besides, the Potency entry in assay [12] and in [13] was “inactive” in each case.

Regarding `C/C=C/C(=O)OCC(C)C`, the Potency entry in assay [1], in assay [2], in [3], in [4], in [5] and in assay [6] was “inactive” throughout. In addition, the Potency result in assay [7], in assay [8], in assay [16], in assay [17], in assay [9] and in assay [10] was “inactive” throughout. Moreover, the Potency result in assay [11], in [15], in assay [12] and in assay [18] was “inactive” each time. In addition, the compound was classed as inactive in assay [14].

As to `N=C(N)c1ccc(/C=C/c2ccc(C(=N)N)cc2O)cc1`, in [19], the Potency result is “inactive”.

For `CN1CCN(CCCN2c3ccccc3Sc3ccc(C(F)(F)F)cc32)CC1`, the Potency in assay [2] was 23.9 µM (active); in [3], 23.9 µM (active); in assay [11], 26.6 µM (active); in assay [13], 10.6 µM (active). For the same compound, the Potency result in assay [9], in [10], in assay [15] and in [12] was “inactive” throughout.

Turning to `C=C1CC[C@H]2O[C@]2(C)CC[C@@H]2[C@@H]1CC2(C)C`, the Potency result in [1], in assay [4], in [5], in assay [6], in assay [7] and in [8] was “inactive” throughout. Further, the Potency result in assay [16], in assay [17], in assay [9], in assay [10], in [11] and in assay [15] was “inactive” in each case. In addition, the Potency entry in assay [12], in [13] and in [18] was “inactive” throughout. The Potency in assay [3] was 49 µM (active). The compound was classed as inactive in assay [14].

`CCC(NC(C)C)C(O)c1ccc(O)c(O)c1` (stereo not drawn): the Potency entry in [19] is “inactive”.

Turning to `Clc1nc(C(Cl)(Cl)Cl)c(Cl)c(Cl)c1Cl`, the Potency result in [2], in assay [5], in assay [6], in assay [7], in assay [17] and in [9] was “inactive” throughout. Besides, the Potency result in assay [10], in assay [11], in assay [15] and in assay [12] was “inactive” in each case. Also, the Potency in assay [8] was 30.6 µM (active).

For the compound `O=S(=O)(c1ccc(OCc2ccccc2)cc1)c1ccccc1O`, the Potency entry in assay [1], in assay [4], in assay [5], in assay [6], in assay [7] and in [8] was “inactive” throughout. The Potency result in assay [9], in assay [10], in assay [11] and in [12] was “inactive” in each case.
